Compound activity from PubChem.
PKM2 inh: inhibitors of human pyruvate kinase M2; actives 0.058% (n = 260,000); purified PKM2, ATP generation, Kinase-Glo luminescence; Potency, µM (top dose mostly 57.5 µM), actives largely listed as inhibitors; P14618; active = well fitted inhibition curve with a large enough effect; also: nearly all actives have a fitted effect of over 60% in size
Target sequence (P14618 whole entry, looked up): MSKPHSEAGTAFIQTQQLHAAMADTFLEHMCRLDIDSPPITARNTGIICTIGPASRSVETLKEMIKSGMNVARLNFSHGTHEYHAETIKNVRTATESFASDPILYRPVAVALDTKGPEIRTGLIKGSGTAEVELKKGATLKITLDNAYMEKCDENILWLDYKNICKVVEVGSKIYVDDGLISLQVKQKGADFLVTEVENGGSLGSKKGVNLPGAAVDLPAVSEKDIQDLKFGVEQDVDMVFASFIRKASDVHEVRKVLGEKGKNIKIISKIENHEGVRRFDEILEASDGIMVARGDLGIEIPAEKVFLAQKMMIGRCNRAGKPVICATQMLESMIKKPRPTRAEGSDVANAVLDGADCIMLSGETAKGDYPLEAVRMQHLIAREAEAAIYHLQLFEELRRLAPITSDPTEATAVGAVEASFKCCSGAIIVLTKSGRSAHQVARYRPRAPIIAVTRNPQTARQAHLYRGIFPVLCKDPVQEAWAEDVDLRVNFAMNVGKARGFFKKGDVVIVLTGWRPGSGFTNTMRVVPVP
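Coupled luciferase luminescence (Kinase-Glo) detects ATP generated from 0.1 mM ADP and 0.5 mM PEP in imidazole buffer pH 7.2 with KCl, MgCl2; 1 h at room temperature. Enzyme at intermediate activity; normalized to uninhibited and no-enzyme controls.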
Numbers stand for hits; i = inactive. Many of the other results were omitted from the sample, so hits are more common in it than they were.

SMILES	PKM2 inh
CCS(=O)(=O)N1Cc2ccccc2CC1C(=O)Nc1nnc(SCc2ccc(F)cc2)s1 (stereo not given)	i
O=C(O)C[C@@H]1C(=O)O[C@@H]2C(COC(=O)c3cc(O)c(O)c(O)c3)O[C@@H](OC(=O)c3cc(O)c(O)c(O)c3)[C@@H](OC(=O)c3cc(O)c(O)c4c3[C@H]1[C@H](O)C(=O)O4)[C@H]2OC(=O)c1cc(O)c(O)c(O)c1 (stereo not given in full)	i
COc1cccc(NC(=O)CCN2C(=O)c3ccc([N+](=O)[O-])cc3C2=O)c1	i
O=C(COC(=O)c1cccs1)c1ccc2c(c1)OCCO2	28µM
O=C1C=CC(=O)N1c1ccc(Sc2ccc([N+](=O)[O-])cc2)cc1	i
COCCCn1c(SCC(=O)Nc2ccc(NC(=O)c3ccco3)c(OC)c2)nc2ccccc2c1=O	i
Cc1ccc(CNC(=O)[C@H]2C[C@@H]2[C@H](NP(=O)(c2ccccc2)c2ccccc2)c2ccccc2)o1	i
O=Cc1s/c(=N\S(=O)(=O)c2ccccc2)n(CCCCl)c1Cl	i
CNc1ccccc1-c1nc2ccccc2n(C)c1=O	i
COc1ccc(S(=O)(=O)Nc2ccc(-n3cccc3)cc2)cc1	i
COc1cccc(CNc2nc3ccccc3n2C)c1O	i
Cc1cccc(/C(N)=N/OC(=O)c2cccs2)c1	13µM
N/C(CS(=O)(=O)c1ccccn1)=N\OC(=O)c1ccccc1Cl	i
O=C(NCc1ccco1)c1cc2ccc(O)cc2oc1=O	11µM
COc1ccc(-c2ccc(SC)nn2)cc1	10µM
Cc1ccsc1C(=O)N/N=C/c1ccc2c(c1)OCO2	13µM
O=C(Nc1ccccc1)c1cc2ccccc2o1	11µM
CCS(=O)(=O)N1CCN(S(=O)(=O)c2ccc3c(c2)OCCO3)CC1	i
Cc1nc([N+](=O)[O-])c(Sc2nc3ccc([N+](=O)[O-])cc3[nH]2)n1Cc1ccccc1	i
O=C1COc2ccc(C(=O)COC(=O)Cc3ccsc3)cc2N1	i
O=c1c2sccc2nc(SCc2cc(=O)n3ccccc3n2)n1Cc1ccccn1	i
CCOC(=O)c1[nH]c2ccccc2c1N=CN(CC)CC	i
CCOc1cc(NC(=O)c2cccs2)c(OCC)cc1NC(=O)c1cccnc1	i
O=C(O)c1cc(NC(=O)c2cccc(C(=O)Nc3cc(C(=O)O)cc(C(=O)O)c3)c2)cc(C(=O)O)c1	13µM
CS(=O)(=O)c1ccc(C(=O)NCCN2C(=O)S/C(=C\c3cccnc3)C2=O)cc1[N+](=O)[O-]	i
SMILES	PKM2 inh
CCOc1ccc2nc(/N=C/c3c(C)[nH]n(-c4ccc(C)cc4)c3=O)sc2c1	13µM
Cn1c(-c2ccc([N+](=O)[O-])cc2)nc2ccccc21	i
COc1cc(F)ccc1S(=O)(=O)n1c(C)nc2ccccc21	i
COc1cccc(C(=O)C(C#N)=C(SC)SC)c1	i
Cc1cc(NC(=O)C2CCCCC2)ncc1NC(=O)c1ccccn1	i
CC(=O)Oc1ccc(C(=O)Nc2cccc(C(=O)c3cccc(NC(=O)c4ccc(OC(C)=O)cc4)c3)c2)cc1	i
CCOC(=O)c1c(-c2ccc(C)o2)csc1NC(=O)COC(=O)c1cccs1	i
CS(=O)(=O)Nc1ccc(C(=O)NCc2ccc3c(c2)OCO3)cc1	i
CCCn1c(NC(=O)c2ccco2)nc2ccccc21	i
Cc1cc(-c2cc(-c3ccc(Cl)cc3)nc(N)c2C#N)co1	i
COCCn1c(-c2ccccc2)cnc1SCC(=O)Nc1cccc2ccccc12	i
COc1cccc(S(=O)(=O)N2CCN(C(=O)c3ccco3)CC2)c1	i
Cc1c(F)cccc1NS(=O)(=O)c1ccc2c(c1)NC(=O)CO2	i
CC(=O)c1sc(NC(=O)c2ccc(Cn3cc(Br)cn3)o2)nc1C	i
O=C(CN1CCN(c2ccc(O)cc2)CC1)Nc1ccc2c(c1)OCCO2	i
CC(C)(C)OC(=O)NCCCCCc1nnc(SCC(=O)Nc2cccc(Cl)c2)o1	i
O=C(COc1ccc(Cl)cc1Cl)NCC(=O)N/N=C/c1c[nH]c2ccccc12	i
COc1ccc(C2=CC(=O)C=CC2=O)cc1	18µM
Cc1nnc(NC(=O)CSc2nc3c(c(=O)n(C)c(=O)n3C)n2C(C)C)s1	i
CCN1C(=O)c2ccccc2S(=O)(=O)c2ccc(C(=O)NCc3cccnc3)cc21	i
COc1ccc(C(=O)O/N=C(/C)c2cccs2)cc1	14µM
Cc1ccc(Nc2cc(C)c3c(O)cccc3n2)cc1C	i
O=C(NCc1cccc(C(F)(F)F)c1)N1CCN(S(=O)(=O)c2ccccc2F)CC1	i
COC(=O)[C@@]1(Cc2ccc(OC)cc2)[C@H]2c3cc(C(=O)N(C)C)n(Cc4ccc(C)o4)c3C[C@H]2CN1C(=O)c1ccccc1	i
Cc1nn(CC(=O)N/N=C/c2ccc3c(c2)OCO3)c(C)c1Br	i
SMILES	PKM2 inh
CC(=O)N1CCN(c2ccc(NC(=O)c3cccc(C)c3)cc2)CC1	i
O=C(COC(=O)C1=Cc2ccccc2OC1)NC1CCCC1	i
O=C1NC(=S)S/C1=C1\Sc2ccccc2N1CCCS(=O)(=O)O	11µM
O=C(c1ccncc1)N1N=C(c2ccc(Cl)cc2)CC1c1ccccc1O (stereo not given)	i
COc1ccccc1CNC(=O)C1=CCN(S(=O)(=O)c2ccc(C)cc2)CC1	i
Cc1cc(NC(=O)c2ccco2)ccc1NC(=O)c1ccco1	14µM
N/C(=N\OC(=O)c1ccc(Cl)cc1Cl)c1ccccn1	14µM
Cc1cc(NC(=O)CSc2nc3c(C)cccc3cc2C#N)no1	i
Cc1nnc(SCC(=O)Nc2nccs2)o1	i
c1ccc(-c2nc(-c3ccco3)cs2)nc1	i
CC1(C)CC2(CC(c3ccccc3F)c3ccc(O)c(O)c3O2)NC(=S)N1 (stereo not given)	i
CCOC(=O)c1c(C)[nH]c(-c2csc(N)n2)c1C	i
Cc1ccccc1OCC(=O)Nc1ccc2c(c1)n(C)c(=O)n2C	i
CCc1ccc(NC(=O)CSc2nnc(C)c(=O)n2N)cc1	i
Cc1cccc2cc(C#N)c(NCCNS(=O)(=O)c3ccc4c(c3)OCCO4)nc12	i
Cn1c(=O)n(C)c2cc(NC(=O)c3ccccc3[N+](=O)[O-])c(Br)cc21	i
COc1ccc(NC(=O)c2[nH]c(C)c(C(C)=O)c2C)cc1	i
CNc1c([N+](=O)[O-])cnn1-c1ccc(C)cc1	i
Cc1nc(NC(=O)c2ccco2)sc1C(=O)O	13µM
Cc1ccc(-c2nc(-c3ccccn3)no2)cc1	10µM
COc1ccc(-c2cc3c(nn2)-c2ccccc2C3=O)cc1	16µM
Cc1cc2c(cc1S(=O)(=O)Nc1cccc(F)c1)n(C)c(=O)c(=O)n2C	i
COc1cccc(NC(=O)CSc2ccc(-c3sc(C)nc3C)nn2)c1	i
O=C(NNC(=O)c1cc2cc(Br)ccc2oc1=O)c1ccc(O)cc1O	i
O=C(Nc1cccc(S(=O)(=O)N2CCOCC2)c1)c1cnccn1	i
SMILES	PKM2 inh
O=C(Oc1ccc2ccc(O)cc2c1)c1ccccc1Cl	i
NS(=O)(=O)c1c(Sc2ccccc2C(=O)O)ccc2ccccc12	i
COc1ccc(S(=O)(=O)N(CC(=O)NC2CC2)c2ccc(C)cc2)cc1	i
COc1ccc2c(c1)-c1nc(NC(=O)c3cccs3)sc1CC2	i
O=[N+]([O-])c1ccc2nc(NS(=O)(=O)c3ccc(F)cc3)sc2c1	i
CC(=C\C(=O)O)/C(=C/c1ccc(C)o1)C(=O)O	i
Cc1ccnc(SCc2cc(=O)c(OC(=O)c3ccc(S(=O)(=O)N(C)C)cc3)co2)n1	i
Cc1ccc(C(=O)O/N=C(\N)c2ccccc2)c(Cl)c1	18µM
O=C(NCc1nc(-c2ccc(C(F)(F)F)cc2)no1)Nc1ccc(OC(F)(F)F)cc1	i
c1coc(CN(Cc2ccco2)c2ncnc3c2oc2ccccc23)c1	i
Clc1cc2c(c(CSc3nc4ccccc4n4cccc34)c1)OCOC2	i
CN(CC1CCCN(CCc2cccc(C(F)(F)F)c2)C1)C(=O)c1cc2ccccc2o1 (stereo not given)	i
Cc1ccc(O)c(CNc2ccc(S(=O)(=O)Nc3nccs3)cc2)c1	i
O=C(Nc1ccc(-c2ccc3nncn3n2)cc1)c1ccc(Br)o1	i
COc1ccc(/C(N)=N/OC(=O)c2ccco2)cc1	18µM
